The text below walks through data of PubChem BioAssay.

As a reminder, the inhibition is how much of the control response was suppressed.

Assay [1] deals with TRPC4 beta (transient receptor potential cation channel C4), mouse. As to the kind of experiment: TRPC4 cation channel opening, retest – cell-based, Fluo4 calcium, HEK293 TRPC4beta/mu-opioid, duplicates, 10 µM, confirmation (AID 2426;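 active = fluorescence ratio normalized to control raised more than 50% in primary screen plus both repeat runs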;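 for activation: percent rise of integrated ratio over buffer wells lacking compound which define 0%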). As to conditions: Fluo4 calcium fluorescence, at 10 µM; stronger effect = higher value.
Assay [2] has as its system transient receptor potential cation channel C4 beta (TRPC4), mouse. Description: TRPC4 cation channel opening, second retest – cell-based, second round, Fluo4, HEK293 TRPC4beta/mu-opioid, 1 µM, confirmation (AID 2461;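 active = primary screen active and over 50% activation in each of two duplicate runs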;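 for activation: 0% = wells without test compound as baseline of integrated fluorescence ratio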). The note with it: Fluo4 calcium fluorescence, at 1 µM; stronger effect = higher value.
The subject of assay [3] is TRPC4 (transient receptor potential cation channel C4 beta), mouse. Description: potentiation of DAMGO EC20 TRPC4 response – cell-based, second round, Fluo-4, HEK293 TRPC4beta/mu-opioid, 1 µM, confirmation (AID 2554;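 active = primary screen hit whose fluorescence ratio, in both repeats, exceeds the weak agonist control mean by 3 SD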). As to conditions: DAMGO EC20, Fluo-4 calcium flux, at 1 µM; stronger effect = higher value. A general note: Calcium flux is commonly read through the fluorescence of an indicator in the cells.

The subject of assay [4] is TRPC4 beta (transient receptor potential cation channel C4), mouse. As to the kind of experiment: potentiation of DAMGO EC20 TRPC4 response – cell-based, Fluo-4, HEK293 TRPC4beta/mu-opioid, confirmation (AID 2555;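 active = primary screen hit whose calcium fluorescence ratio, in both repeats, exceeds the weak agonist control mean by 3 SD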). As to conditions: DAMGO EC20, Fluo-4 calcium flux, at 10 µM; stronger effect = higher value.
Assay [5] addresses Short transient receptor potential channel 4 (Mus musculus) (UniProt Q9QUQ5). Description: blockers of DAMGO-evoked TRPC4 calcium flux – cell-based, Fluo4, HEK293 TRPC4beta/mu-opioid, confirmation (AID 2636;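 active = calcium signal cut by more than 3 SD below the full-agonist control yet still positive, in both repeats and the earlier primary screen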). The note with it: at 10 µM; stronger effect = higher value.
Assay [6] shares this target. Description: blockers of DAMGO-evoked TRPC4 calcium flux – cell-based, second round, Fluo4, HEK293 TRPC4beta/mu-opioid, 1 µM, confirmation (AID 2637).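 For inhibition: percent of integrated ratio relative to wells lacking test compound.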 The note with it: at 1 µM; stronger effect = higher value.
Assay [7] shares this target. As to the kind of experiment: potentiation of DAMGO-evoked TRPC4 calcium signal – cell-based, HEK293 TRPC4/mu-opioid, Fluo-4 calcium, EC20 DAMGO, dose response (AID 434941;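 active = earlier screen potentiator hit that boosts the TRPC4 ion channel at some dose, with a dose response; inactive = no potentiation, no dose response, or not a prior hit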;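 note: calcium entry triggered by an EC20 dose of DAMGO at the co-expressed mu-opioid receptor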).
For assay [8], the target named is Short transient receptor potential channel 6 (Mus musculus) (UniProt Q61143). Description: TRPC6 blockade by TRPC4 inhibitor hits – cell-based, HEK293, membrane potential dye, duplicate, selectivity assay for TRPC4 inhibitor project, confirmation (AID 434948;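 active = active in primary screen and both duplicates, each dropping signal beyond three positive-control SD with fluorescence still positive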). As to conditions: HEK293 TRPC6, membrane potential dye fluorescence, at 10 µM, stimulated with maximal-effect acetylcholine; stronger effect = higher value.
Sequence of Short transient receptor potential channel 6 (Mus musculus) (Q61143 whole entry, looked up): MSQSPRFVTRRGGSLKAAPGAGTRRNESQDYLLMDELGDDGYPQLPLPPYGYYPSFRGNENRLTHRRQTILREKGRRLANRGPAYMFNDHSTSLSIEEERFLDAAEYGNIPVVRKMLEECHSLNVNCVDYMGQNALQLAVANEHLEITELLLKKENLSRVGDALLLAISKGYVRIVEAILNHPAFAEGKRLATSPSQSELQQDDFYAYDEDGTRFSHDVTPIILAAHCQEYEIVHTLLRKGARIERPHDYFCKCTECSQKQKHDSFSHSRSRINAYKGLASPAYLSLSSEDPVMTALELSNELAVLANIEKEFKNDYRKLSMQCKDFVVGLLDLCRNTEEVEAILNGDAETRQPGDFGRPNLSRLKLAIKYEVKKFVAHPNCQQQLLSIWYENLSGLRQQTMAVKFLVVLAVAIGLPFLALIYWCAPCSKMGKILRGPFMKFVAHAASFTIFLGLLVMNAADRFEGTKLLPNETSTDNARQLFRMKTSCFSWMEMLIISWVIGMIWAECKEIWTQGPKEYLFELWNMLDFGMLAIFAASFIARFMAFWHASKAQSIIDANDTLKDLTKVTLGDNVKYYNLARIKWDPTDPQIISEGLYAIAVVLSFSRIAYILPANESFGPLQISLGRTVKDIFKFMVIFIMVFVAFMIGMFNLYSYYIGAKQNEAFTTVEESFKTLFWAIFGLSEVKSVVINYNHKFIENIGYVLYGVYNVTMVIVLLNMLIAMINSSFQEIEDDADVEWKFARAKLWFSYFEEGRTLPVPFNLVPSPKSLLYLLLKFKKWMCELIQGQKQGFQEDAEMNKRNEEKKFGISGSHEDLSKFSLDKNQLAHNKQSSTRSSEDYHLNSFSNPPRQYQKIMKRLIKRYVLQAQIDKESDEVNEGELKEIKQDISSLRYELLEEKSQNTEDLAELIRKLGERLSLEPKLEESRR

For assay [9] the target is unchanged. Description: TRPC6 opening by TRPC4 activator hits – cell-based, HEK293, membrane potential dye, duplicate, selectivity assay for TRPC4 activator project, confirmation (AID 434950;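 active = membrane potential signal rise above negative control mean plus 3 SD in both duplicates, also active in the earlier TRPC4 screen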;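 for activation: 0% = buffer only wells and 100% = acetylcholine maximal-effect wells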). As to conditions: HEK293 TRPC6, membrane potential fluorescence, at 10 µM; activation: stronger effect = higher value; outcome: activation.
Assay [10] shares this target. As to the kind of experiment: positive modulators of mouse TRPC6 channel – HEK293 cells, membrane potential dye, duplicate, selectivity assay for TRPC4 potentiator project, confirmation (AID 434952;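 active = compound raising the membrane signal above positive-control mean plus 3 SD in both repeats, and a primary screen hit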). The note with it: HEK293 TRPC6, membrane potential dye fluorescence, at 10 µM, maximal acetylcholine added after compound; stronger effect = higher value.
For assay [11], the target named is Short transient receptor potential channel 4 (Mus musculus) (UniProt Q9QUQ5). As to the kind of experiment: calcium flux activators in TRPC4/5HT1a cells, counter-screen for TRPC4 activator project, cell-based, second counter screen, HEK293 TRPC4/5HT1a, Fluo-4 (AID 434977;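 active = calcium signal rise above buffer-control mean plus 5 SD in both duplicates, and also a hit in the primary screen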;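 for activation: plate controls were assay buffer for no effect and maximal serotonin response for full effect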). The note with it: Fluo-4 calcium flux, at 10 µM; stronger effect = higher value.
Sequence of Short transient receptor potential channel 4 (Mus musculus) (Q9QUQ5 whole entry, looked up): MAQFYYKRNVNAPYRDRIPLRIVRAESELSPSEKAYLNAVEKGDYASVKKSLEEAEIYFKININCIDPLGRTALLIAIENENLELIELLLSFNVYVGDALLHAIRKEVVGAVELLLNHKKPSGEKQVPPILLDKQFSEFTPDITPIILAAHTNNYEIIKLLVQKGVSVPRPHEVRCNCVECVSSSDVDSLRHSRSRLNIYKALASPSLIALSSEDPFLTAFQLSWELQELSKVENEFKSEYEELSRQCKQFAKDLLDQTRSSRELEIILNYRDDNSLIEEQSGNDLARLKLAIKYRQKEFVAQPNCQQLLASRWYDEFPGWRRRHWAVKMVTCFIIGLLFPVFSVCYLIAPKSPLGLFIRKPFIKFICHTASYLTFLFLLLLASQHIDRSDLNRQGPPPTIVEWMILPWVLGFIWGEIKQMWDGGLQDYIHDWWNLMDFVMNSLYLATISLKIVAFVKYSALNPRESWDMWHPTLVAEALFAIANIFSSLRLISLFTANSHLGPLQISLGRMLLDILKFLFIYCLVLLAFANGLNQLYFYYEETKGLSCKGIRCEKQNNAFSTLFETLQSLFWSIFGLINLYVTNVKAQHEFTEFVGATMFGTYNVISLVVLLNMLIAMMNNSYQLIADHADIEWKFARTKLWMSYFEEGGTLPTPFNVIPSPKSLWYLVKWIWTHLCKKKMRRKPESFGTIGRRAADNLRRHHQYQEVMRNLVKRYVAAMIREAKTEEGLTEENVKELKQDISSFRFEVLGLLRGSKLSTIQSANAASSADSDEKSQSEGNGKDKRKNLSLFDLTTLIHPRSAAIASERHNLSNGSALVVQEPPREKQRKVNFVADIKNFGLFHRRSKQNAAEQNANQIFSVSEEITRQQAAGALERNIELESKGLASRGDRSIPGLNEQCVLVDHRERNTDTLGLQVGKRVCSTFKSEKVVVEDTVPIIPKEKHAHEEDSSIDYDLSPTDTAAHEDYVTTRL
A short description of assay [12]: serotonin-gated TRPC4 signal block – cell-based, second counter screen, HEK293 TRPC4/5HT1a, Fluo-4, counter-screen for TRPC4 inhibitor project, confirmation (AID 434978;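 active = primary screen active whose calcium signal fell more than 3 SD beyond the full-serotonin control mean in both duplicate plates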;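 for outcome: serotonin given first at submaximal then at maximal dose after compound preincubation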). As to conditions: Fluo-4 calcium flux, at 10 µM, serotonin added to trigger calcium flux; stronger effect = higher value. A general note: The purpose of a counterscreen is to sort out artefacts and off-target activity.

Assay [13] deals with TRPC4 (mouse), co-expressed with 5HT1a in HEK293. As to the kind of experiment: enhancement of serotonin-evoked TRPC4 response – cell-based, second counter screen, HEK293 TRPC4/5HT1a, Fluo-4, counter-screen for TRPC4 potentiator project, confirmation (AID 434979;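 active = signal rise over 3 SD above mean of control wells given weak agonist, in both repeats and first screen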). As to conditions: Fluo-4 calcium flux, at 10 µM, serotonin added at its EC20 dose; stronger effect = higher value.
The nature of assay [14]: nonspecific calcium rise without TRPC4 – cell-based, HEK293 mu-opioid receptor line, counter-screen for TRPC4 activator project, confirmation (AID 449723;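 active = hit in primary screen, with calcium signal over 5 SD above buffer well mean in both duplicates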;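 note: counter screen cells carry the mu-opioid receptor alone and lack TRPC4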). As to conditions: HEK293 mu-opioid cells, Fluo-4 calcium fluorescence, at 10 µM; stronger effect = higher value.
The nature of assay [15]: nonspecific potentiation of DAMGO calcium response – cell-based, HEK293 mu-opioid receptor line, counter-screen for TRPC4 allosteric potentiator project, confirmation (AID 449724;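 active = calcium signal rise more than 3 SD above the low-dose agonist control mean, in both duplicate plates and the primary screen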;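 note: HEK293 cells carrying mu-opioid receptor only with no TRPC4 channel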). The note with it: HEK293 mu-opioid receptor cells, Fluo-4 calcium flux, at 10 µM, compound added before EC20 DAMGO stimulus; stronger effect = higher value.
Assay [16] has as its target Short transient receptor potential channel 4 (Mus musculus) (UniProt Q9QUQ5). Description: block of DAMGO-driven TRPC4 calcium entry – cell-based, HEK293 TRPC4/mu-opioid, Fluo-4 calcium, dose response (AID 434942;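 active = primary screen inhibitor hit that blocks the TRPC4 channel at some tested dose, yielding a dose curve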).

For some assays here: Measured potencies and affinities stand elsewhere. The source made the active and inactive calls.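 Rule for the calls, unless noted: active = calcium signal ratio cut to more than 3 SD under the fully stimulated control mean yet still positive, in both repeats and the primary screen; inactive = the rest.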

Regarding `Cc1ccccc1Nc1nc(NCc2ccco2)c2ccccc2n1`, the outcome in assay [1], in assay [2], in assay [3], in assay [4], in [5] and in [7] was inactive. Moreover, the molecule was classed as inactive in [9], in assay [10], in assay [11], in assay [13], in assay [14] and in [15]. The inhibition is 41% (active) in assay [6], 43.5% (active) in [8] and 36.9% (active) in [12].
For the molecule `Cc1occc1C(=O)NNC(=S)NC(=O)COc1ccc(Cl)cc1Cl`, the values for the activation in assay [1], in assay [11] and in [14] were 108% (active), 58.4% (active) and 18.4% (active), respectively. The result in assay [2], in assay [3], in assay [4], in assay [5], in assay [6] and in assay [7] was inactive. Further, the result in assay [16], in assay [8], in [9], in assay [10], in assay [12] and in [13] was inactive. Besides, the result in [15] was inactive.
As for `COc1ccc(C(CNC(=O)Cc2ccc3ccccc3c2)N(C)C)cc1` (stereo not drawn), the activation in assay [1] was 171% (active); in assay [2], 88% (active); in assay [9], 55.5% (active). The result in assay [3], in assay [4], in assay [5], in assay [7], in assay [8] and in assay [10] was inactive. For the same molecule, the result in [11], in assay [12], in assay [13], in assay [14] and in assay [15] was inactive. In [6], the inhibition is 98% (active).
Turning to `CN(C)CCCN(C(=O)c1ccc(S(=O)(=O)N(C)C)cc1)c1nc2ccc(F)cc2s1`, the activation in [1] was 59% (active). Further, the result in assay [2], in assay [3], in [4], in [5], in [7] and in [8] was inactive. The call in [9], in [10], in [11], in assay [12], in [13] and in [14] was inactive. Moreover, the outcome in assay [15] was inactive. Also, in assay [6], the inhibition is 37% (active).
`CC(C)(C)C(=O)NC(=S)NNC(=O)C(c1ccccc1)c1ccccc1`: the activation in [1] was 286% (active); in [9] it was 46% (active); in assay [11], 158% (active); in [14], 119% (active). The result in assay [2], in assay [3], in [4], in assay [5], in assay [6] and in assay [7] was inactive. Further, the outcome in assay [16], in assay [8], in assay [10], in assay [12], in assay [13] and in [15] was inactive.
As for `O=C(Nc1nnc(-c2cccs2)o1)c1cccc(C(F)(F)F)c1`, the activation was 151% (active) in assay [1], 57.6% (active) in assay [11] and 29.9% (active) in assay [14]. Moreover, the outcome in assay [2], in [3], in [4], in assay [5], in assay [6] and in [7] was inactive. For the same molecule, the result in assay [16], in assay [8], in assay [9], in assay [10], in assay [12] and in [13] was inactive. Besides, the outcome in assay [15] was inactive.
Turning to `COc1ccc(C(=O)NC(=S)NNC(=O)c2cccc(C)c2)cc1`, the activation is 142% (active) in assay [1], 27% (active) in assay [9], 133% (active) in assay [11] and 40.2% (active) in assay [14]. Besides, the outcome in assay [2], in assay [3], in [4], in assay [5], in [6] and in [7] was inactive. Besides, the result in assay [16], in assay [8], in [10], in assay [12], in assay [13] and in [15] was inactive.
For the molecule `C/C(=N/NC(=O)c1ccc(Cn2cccn2)o1)c1cccc(NC(=O)c2ccncc2)c1`, the activation in [1] was 100% (active); in [9], 49% (active); in assay [11] it was 11.3% (active). The result in assay [2], in assay [3], in [4], in assay [6], in assay [7] and in assay [8] was inactive. The result in [10], in assay [12], in [13], in assay [14] and in assay [15] was inactive. The inhibition in [5] is 97% (active).
On to `CCn1cc(CN2CCC(n3nccc3NC(=O)CCCc3ccccc3)CC2)cn1`, for which the result in assay [1], in assay [2], in assay [3], in assay [4], in assay [7] and in assay [8] was inactive. Further, the outcome in assay [10], in assay [11], in assay [12], in [13], in assay [14] and in [15] was inactive. Further, the inhibition was 95% (active) in assay [5] and 58% (active) in assay [6]. Moreover, the activation in assay [9] was 36% (active).
As to `Cc1onc(-c2ccccc2)c1C(=O)NNC(=S)NC(=O)c1ccc(Br)cc1`, the activation in assay [1] is 263% (active); in assay [11] it was 190% (active); in assay [14] it was 70.7% (active). In addition, the result in [2], in assay [3], in assay [4], in assay [5], in assay [6] and in assay [7] was inactive. Moreover, the outcome in assay [16], in [8], in assay [9], in assay [10], in assay [12] and in assay [13] was inactive. Moreover, the result in [15] was inactive.
Regarding `Cc1onc(-c2ccccc2)c1C(=O)NNC(=S)NC(=O)c1ccc(Cl)cc1Cl`, the activation in [1] is 274% (active); in [2], 81% (active); in assay [9] it was 28% (active); in assay [11], 142% (active); in [14], 96.9% (active). Moreover, the outcome in assay [3], in assay [4], in assay [5], in assay [6], in [7] and in assay [16] was inactive. The result in assay [8], in assay [10], in assay [12], in [13] and in [15] was inactive.
With `Clc1ccc(COn2c(-c3ccc(Cl)cc3Cl)nc3ncccc32)cc1`, the figures for the activation in assay [1] and in assay [9] were 74% (active) and 54% (active), respectively. The result in assay [2], in assay [3], in assay [4], in [5], in assay [6] and in assay [7] was inactive. Besides, the call in assay [8], in assay [10], in [11], in assay [12], in [13] and in assay [14] was inactive. Also, in assay [15], the outcome was inactive.
Take `NC(=Nc1ccccc1)Nc1ccccc1`: the activation in assay [1] is 224% (active); in [9], 51% (active); in assay [11], 94.2% (active); in assay [14], 64.1% (active). In addition, the outcome in [2], in assay [3], in assay [4], in [5], in [6] and in assay [7] was inactive. The outcome in [16], in assay [8], in [10], in [12], in assay [13] and in assay [15] was inactive.
In the case of `CC(Oc1ccc(Cl)cc1)C(=O)NNC(=S)NC(=O)c1ccco1` (stereo not drawn), the activation in assay [1] was 192% (active); in assay [11], 104% (active); in assay [14], 29.1% (active). Moreover, the result in assay [2], in assay [3], in [4], in [5], in assay [6] and in assay [7] was inactive. The outcome in assay [16], in assay [8], in assay [9], in assay [10], in assay [12] and in assay [13] was inactive. The outcome in [15] was inactive.
Regarding `COc1ccc2nc(NS(=O)(=O)c3ccc(NC(C)=O)cc3)sc2c1`, the outcome in assay [1], in [2], in [3], in assay [4], in [6] and in assay [7] was inactive. In addition, the molecule was classed as inactive in [8], in assay [10], in [11], in assay [12], in assay [13] and in assay [14]. For the same molecule, the outcome in assay [15] was inactive. Also, in [5], the inhibition was 73% (active). Also, the activation in assay [9] was 37.5% (active).
